{"source": "PubChem BioAssay AID1159580", "about": "(chemical genetic matrix, 2015)", "assay": "chemical genetic growth profiling, strain panel (AID 1159580);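 note: tested at 20 µM; growth read once vehicle control cultures reached saturation at 30 °C; 1 = growth at the plate median or of vehicle wells; lower values mean less growth of the strain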", "details": "S. cerevisiae deletion strains, growth OD", "note": "The whole screen tested about 5,500 compounds, of which about 2,000 (36%) were called active. Another 18% or so got no clear call; they are omitted. The list shows a part of the results. Unmarked numbers belong to inactive results. Cut-off read from the data, not from the text of the source: active = normalized growth mostly below about 0.91 (no sharp cut-off); inconclusive = no clear call, values can overlap the other calls; inactive = mostly above about 0.92.", "data": [{"smiles": "O=C(NCCc1ccncc1)c1ccc(Cl)c(Cl)c1", "values": [{"measurement": "normalized growth", "setting": "locus YAR019C, strain CDC15, active compounds read low", "result": 0.985}, {"measurement": "normalized growth", "setting": "locus YBL105C, strain PKC1, active compounds read low", "result": 0.987}, {"measurement": "normalized growth", "setting": "locus YBR135W, strain CKS1, active compounds read low", "result": 0.988}, {"measurement": "normalized growth", "setting": "locus YBR136W, strain MEC1, active compounds read low", "result": 0.987}, {"measurement": "normalized growth", "setting": "locus YBR160W, strain CDC28, active compounds read low", "result": 0.991}, {"measurement": "normalized growth", "setting": "locus YDL017W, strain CDC7, active compounds read low", "result": 0.991}, {"measurement": "normalized growth", "setting": "locus YDL028C, strain MPS1, active compounds read low", "result": 0.985}, {"measurement": "normalized growth", "setting": "locus YDL101C, strain DUN1, active compounds read low", "result": 0.98}, {"measurement": "normalized growth", "setting": "locus YDL108W, strain KIN28, active compounds read low", "result": 0.981}, {"measurement": "normalized growth", "setting": "locus YDL132W, strain cdc53, active compounds read low", "result": 0.998}, {"measurement": "normalized growth", "setting": "locus YDL214C, strain PRR2, active compounds read low", "result": 0.945}, {"measurement": "normalized growth", "setting": "locus YDR052C, strain DBF4, active compounds read low", "result": 0.988}, {"measurement": "normalized growth", "setting": "locus YDR054C, strain cdc34, active compounds read low", "result": 0.984}, {"measurement": "normalized growth", "setting": "locus YDR226W, strain ADK1, active compounds read low", "result": 0.985}, {"measurement": "normalized growth", "setting": "locus YDR477W, strain SNF1, active compounds read low", "result": 1.01}, {"measurement": "normalized growth", "setting": "locus YER123W, strain YCK3, active compounds read low", "result": 0.877}, {"measurement": "normalized growth", "setting": "locus YER133W, strain GLC7, active compounds read low", "result": 0.969}, {"measurement": "normalized growth", "setting": "locus YFL009W, strain cdc4, active compounds read low", "result": 0.982}, {"measurement": "normalized growth", "setting": "locus YFL029C, strain CAK1, active compounds read low", "result": 0.98}, {"measurement": "normalized growth", "setting": "locus YFR003C, strain YPI1, active compounds read low", "result": 0.984}, {"measurement": "normalized growth", "setting": "locus YFR019W, strain FAB1, active compounds read low", "result": 0.927}, {"measurement": "normalized growth", "setting": "locus YFR028C, strain CDC14, active compounds read low", "result": 0.994}, {"measurement": "normalized growth", "setting": "locus YGR040W, strain KSS1, active compounds read low", "result": 0.992}, {"measurement": "normalized growth", "setting": "locus YGR052W, strain FMP48, active compounds read low", "result": 0.985}, {"measurement": "normalized growth", "setting": "locus YGR092W, strain DBF2, active compounds read low", "result": 1}, {"measurement": "normalized growth", "setting": "locus YHR030C, strain SLT2, active compounds read low", "result": 0.911}, {"measurement": "normalized growth", "setting": "locus YHR079C, strain IRE1, active compounds read low", "result": 0.938}, {"measurement": "normalized growth", "setting": "locus YHR082C, strain KSP1, active compounds read low", "result": 1.1}, {"measurement": "normalized growth", "setting": "locus YHR205W, strain SCH9, active compounds read low", "result": 0.99}, {"measurement": "normalized growth", "setting": "locus YIL147C, strain SLN1, active compounds read low", "result": 0.986}, {"measurement": "normalized growth", "setting": "locus YJL095W, strain BCK1, active compounds read low", "result": 0.925}, {"measurement": "normalized growth", "setting": "locus YJL128C, strain PBS2, active compounds read low", "result": 0.94}, {"measurement": "normalized growth", "setting": "locus YJL157C, strain FAR1, active compounds read low", "result": 0.96}, {"measurement": "normalized growth", "setting": "locus YJR016C, strain ILV3, active compounds read low", "result": 0.995}, {"measurement": "normalized growth", "setting": "locus YJR066W, strain TOR1 (second series), active compounds read low", "result": 1.03}, {"measurement": "normalized growth", "setting": "locus YJR066W, strain TOR1, active compounds read low", "result": 1.04}, {"measurement": "normalized growth", "setting": "locus YKL048C, strain ELM1, active compounds read low", "result": 0.992}, {"measurement": "normalized growth", "setting": "locus YKL067W, strain YNK1, active compounds read low", "result": 0.947}, {"measurement": "normalized growth", "setting": "locus YKL101W, strain HSL1, active compounds read low", "result": 0.941}, {"measurement": "normalized growth", "setting": "locus YKL193C, strain SDS22, active compounds read low", "result": 0.992}, {"measurement": "normalized growth", "setting": "locus YKL203C, strain TOR2, active compounds read low", "result": 1.01}, {"measurement": "normalized growth", "setting": "locus YLR113W, strain HOG1, active compounds read low", "result": "0.756 (active)"}, {"measurement": "normalized growth", "setting": "locus YLR133W, strain CKI1, active compounds read low", "result": 0.977}, {"measurement": "normalized growth", "setting": "locus YLR403W, strain SFP1, active compounds read low", "result": 0.972}, {"measurement": "normalized growth", "setting": "locus YML070W, strain DAK1, active compounds read low", "result": 0.941}, {"measurement": "normalized growth", "setting": "locus YMR001C, strain CDC5, active compounds read low", "result": 0.989}, {"measurement": "normalized growth", "setting": "locus YMR205C, strain PFK2 (second series), active compounds read low", "result": 0.978}, {"measurement": "normalized growth", "setting": "locus YMR277W, strain FCP1, active compounds read low", "result": 0.989}, {"measurement": "normalized growth", "setting": "locus YNL006W, strain LST8, active compounds read low", "result": 0.976}, {"measurement": "normalized growth", "setting": "locus YNL020C, strain ARK1, active compounds read low", "result": 0.964}, {"measurement": "normalized growth", "setting": "locus YNL161W, strain CBK1, active compounds read low", "result": 0.991}, {"measurement": "normalized growth", "setting": "locus YNL183C, strain NPR1, active compounds read low", "result": 1.01}, {"measurement": "normalized growth", "setting": "locus YNL207W, strain RIO2, active compounds read low", "result": 0.991}, {"measurement": "normalized growth", "setting": "locus YNL222W, strain SSU72, active compounds read low", "result": 0.992}, {"measurement": "normalized growth", "setting": "locus YNL307C, strain MCK1 (second series), active compounds read low", "result": 0.961}, {"measurement": "normalized growth", "setting": "locus YOL078W, strain AVO1, active compounds read low", "result": 0.997}, {"measurement": "normalized growth", "setting": "locus YOL136C, strain PFK27, active compounds read low", "result": 0.945}, {"measurement": "normalized growth", "setting": "locus YOR061W, strain CKA2, active compounds read low", "result": 0.924}, {"measurement": "normalized growth", "setting": "locus YOR119C, strain RIO1, active compounds read low", "result": 1.03}, {"measurement": "normalized growth", "setting": "locus YOR231W, strain MKK1, active compounds read low", "result": 0.916}, {"measurement": "normalized growth", "setting": "locus YOR329C, strain SCD5, active compounds read low", "result": 0.991}, {"measurement": "normalized growth", "setting": "locus YPL031C, strain PHO85, active compounds read low", "result": 0.976}, {"measurement": "normalized growth", "setting": "locus YPL153C, strain RAD53, active compounds read low", "result": 0.993}, {"measurement": "normalized growth", "setting": "locus YPL204W, strain HRR25, active compounds read low", "result": 0.972}, {"measurement": "normalized growth", "setting": "locus YPL209C, strain IPL1, active compounds read low", "result": 0.987}, {"measurement": "normalized growth", "setting": "locus YPL256C, strain CLN2, active compounds read low", "result": 0.868}, {"measurement": "normalized growth", "setting": "locus YPR025C, strain CCL1, active compounds read low", "result": 0.992}, {"measurement": "normalized growth", "setting": "locus YPR106W, strain ISR1, active compounds read low", "result": 0.983}, {"measurement": "normalized growth", "setting": "locus YPR111W, strain DBF20, active compounds read low", "result": 0.961}, {"measurement": "normalized growth", "setting": "strain NNK1, active compounds read low", "result": 0.982}, {"measurement": "normalized growth", "setting": "strain TSCII, active compounds read low", "result": 0.983}]}]}
